From ChEMBL document CHEMBL4513216, “Probing the Open Global Health Chemical Diversity Library for Multistage-Active Starting Points for Next-Generation Antimalarials” (ACS Infect Dis, 2020)
About 8,600 (12%) of roughly 69,000 compounds showed an effect of 50% or more. This is one part of a sample in which strong results are shown more often than they occur.

These compounds were tested on Plasmodium berghei (assay: Screen against P. berghei liver stage (PbLuc), transformed with Luciferase, at 10uM). Settings: tested at 10 uM.
Format: functional, HepG2

Compound | INHIBITION [%]
CC(=O)N1C[C@H](c2cc(O)nc(C)n2)[C@@H](c2ccccc2F)C1 | 12.45
O=C(N[C@@H]1CN(c2ncccn2)C[C@@H]2CCCO[C@@H]21)c1ccncc1 | 35.8
O=C(COCCOc1ccccc1)N1CCCC(n2ccnc2)C1 (stereo not drawn) | 15.6
Cc1n[nH]c(C)c1-c1cc(-c2cccc(O)c2)nc(N)c1C#N | 57.6
CC1CCc2nc(NC(=O)CN(C)C(=O)c3ccco3)sc2C1 (stereo not drawn) | 31.4
Cc1cc(C)n(C2CN(C(=O)Cn3c(C)cc(=O)c4ccccc43)C2)n1 | 29.1
CCOC(=O)Cc1csc(NC(=O)c2cc3n(n2)CCCO3)n1 | -42.6
O=C(Nc1ccc(CCN2CCSCC2)cc1)NC1CC1 | 1.79
C=c1ncsc1=C1NN=C(C2CCCN2C(=O)CCn2cccn2)O1 (stereo not drawn) | 16.575
CNc1ncccc1CN1CCCCC1c1ccnc(N)n1 (stereo not drawn) | 32.3
COCC(=O)N1CCC2(CC1)CC(CC(=O)NC1CC1)c1ccccc12 (stereo not drawn) | 25.6
O=C(Cc1cccs1)Nc1cnn(C2CCOCC2)c1 | 71.3
CNC(=O)C1(CCCc2ccccn2)CN(Cc2scnc2C)C1 | 30.4
Cc1cc(C(=O)N2CCN(c3nc4c(F)cccc4s3)CC2)no1 | -18.5
CS(=O)(=O)c1ccc(NC(=O)CSC(F)(F)F)cn1 | 39.8
NC(=O)CN1CCc2c(Br)ccc(F)c2C1 | -15
CCn1cc(CN2CCCN(C(=O)c3ccc(C)nc3)CC2)cn1 | -47.6
Cc1nn(C)c(C)c1C1SCC(=O)Nc2c1c(O)nn2C(C)C (stereo not drawn) | 52.5
CCOC(=O)CCNC(=O)N1CCOC(Cc2cccc(OC)c2)C1 (stereo not drawn) | 53.7
CN(C)c1ncc(CNC(=O)Nc2ccc(C(F)(F)F)cc2)n1C | 78.6
CNS(=O)(=O)c1ccc(CNC(=O)N(C)CC(C)C)cc1 | 18.3
Cc1ccoc1C(=O)N1CCc2ncnc(-c3cnn(C)c3)c2CC1 | -49.8

Compound | INHIBITION [%]
CCc1ncc(C(=O)N(CCOC)Cc2ccccc2F)cn1 | 41.5
Cc1ccc(C(CNCC2CC2)N2CCOCC2)s1 (stereo not drawn) | -23.2
NC(=O)N1CC2(CCNCC2)c2cc(Cl)ccc21 | 19.1
CC(C)Cn1cncc1CNC(=O)c1cccc(CC2CCNCC2)c1 | 42.3
CCCNC(=O)c1cccc2ncccc12 | 26.7
CC(C)c1cc(NC(=O)CN2CCCC2Cn2cccn2)on1 (stereo not drawn) | 19.5
c1cncc(C2COC3(CCN(Cc4nccs4)CC3)C2)c1 (stereo not drawn) | 36.2
CS(=O)(=O)NC1CCN(C(=O)NCc2cccnc2)CC1 | 59
CN(C)c1ncccc1CNC(=O)NCC(c1cccs1)N(C)C (stereo not drawn) | 23.2
c1cncc(O[C@H]2COCCN(CC3CC3)C2)c1 | 12.4
O=C(NCc1ccccc1)C1CN(c2ccccn2)CCO1 (stereo not drawn) | 22
CCn1cnnc1CNC(=O)N1CCC(C(=O)NC)CC1 | 61.3
COc1ccc(CN2CCc3nc4ccsc4c(=O)n3CC2)c(C)c1C | 92.9
CCc1cnc(CN(C)C2CCN(CCNS(=O)(=O)CC)C2)o1 (stereo not drawn) | -42
CCc1noc(C2CCCCN2C(=O)c2ccc(C)o2)n1 (stereo not drawn) | 45.8
O=c1c(-c2ccnc(NC3CCCCC3)n2)cnc2sc(Cl)cn12 | 29.3
CCCOc1ccc(CNCCn2cccn2)cc1 | 30.5
Cn1c(CCN2CCN(CCc3ccccc3)CC2)nc2ccccc21 | 49.9
c1ccc2sc(N3CCN(c4ncnc5c4CCC5)CC3)nc2c1 | 79.9
O=C1[C@H]2CN(S(=O)(=O)c3ccccc3)C[C@H]2CN1Cc1cccnc1 | -29
CCN(Cc1ccccc1Cl)Cn1nc(C)c2c(C)onc2c1=O | 40.2
O=C(CN1CCN(C(=O)c2sccc2C2CC2)CC1)NC1CC1 | 31.8

Compound | INHIBITION [%]
O=c1[nH]c2c(-c3ccccn3)nsc2c(=O)n1CC1CC1 | 7.3
COC1CCN(c2ccc(NC(=O)Cn3cccc3)cc2)CC1 | 14.2
COCc1cn(C2CCN(C(=O)Cc3ccsc3)CC2)nn1 | 34.8
CCCn1cc(NC(=O)c2ccc(NC(=O)NC3CC3)cc2)ccc1=O | -13.4
CNC(=O)c1cccnc1N1CCN(Cc2ccccc2)C(CCO)C1 (stereo not drawn) | 3.17
Cc1nc(CN2C(=O)CC3(CCN(C(N)=O)CC3)c3ccccc32)cs1 | 36.4
O=C(c1ccsc1)N1CC[C@@H](N2CCOCC2)[C@@H]1Cc1ccccc1 | -2.72
O=C(COCC1CC1)N1CCSCC1 | 64.9
CN(Cc1cccnc1)C[C@H]1OC[C@@H]2CCN(C(=O)C3CC3)C[C@@H]21 | 54.8
Cc1c(NCc2ccccc2C#N)cccc1S(=O)(=O)NC1CC1 | 64.9
CCCc1nc(CNC(C)Cn2cccn2)cs1 (stereo not drawn) | -31.5
Cc1cc(=O)n(CC(=O)NCC2CCCO2)c(-c2ccc(F)cc2)n1 (stereo not drawn) | 50.1
CC(C)NC(=O)CC1(Cn2cnnn2)CCCCC1 | 35.8
CCN(Cc1ccccc1)C(=O)CCN1C[C@@H](C(=O)O)[C@H](C2CC2)C1 | 5.78
Cc1c(NC(=O)C(C)N(C)C)c(=O)n(-c2ccccc2)n1C (stereo not drawn) | -45.8
Cc1cnn(CC2CCCCN2C(=O)CC(F)(F)F)c1 (stereo not drawn) | 9.14
CC(C)(C)C(=O)NCCc1cc(N2CCOCC2)nc(NC2CC2)n1 | 30.15
COc1ncc(C2(O)CCN(Cc3cccc(F)c3F)CC2)c(OC)n1 | 44.1
Cc1ccc(Cl)cc1N1CCC(CNC(=O)CCn2ccnc2)C1 (stereo not drawn) | 31.8
O=C(CN1CCOC(Cn2cccn2)C1)NCCc1cccs1 (stereo not drawn) | 6.49
OCC1N(Cc2ccc(F)cc2)C2CCC1(O)CC2 (stereo not drawn) | 39.6
CCOc1c(Cl)cccc1NCc1cc(C)on1 | -10.2

Compound | INHIBITION [%]
COc1c(C)cnc(CN2CCOC(Cn3nc(C)cc3C)C2)c1C (stereo not drawn) | -21.7
Cc1nc(C(=O)N2C[C@@H]3CN(S(C)(=O)=O)CCO[C@@H]3C2)cs1 | 58.5
c1ncn(CC2CCCN(Cc3nc(-c4ccoc4)no3)C2)n1 (stereo not drawn) | -34
CSc1cccc(CN(C)C(=O)c2ccc(C3CCCNC3)cc2)c1 (stereo not drawn) | 9.56
Cc1noc(C)c1CN1CCN(CC2CC2)c2ncccc2C1 | 47.2
Cc1cc(N2CCc3cnc(C)nc3C2)n2nc(C(F)(F)F)nc2n1 | 10.6
c1ccc2oc(N3CCn4c(nnc4C4CC4)C3)nc2c1 | 68.4
CCN(Cc1ccccc1)C(=O)CN1CCCCC1Cn1cncn1 (stereo not drawn) | 38.5
CCc1nc(CN2CCCN(c3ncnc4sccc34)CC2)no1 | 95.1
O=C(c1ccncc1)N1CCN2C[C@H](Oc3cccc(F)c3)C[C@H]2C1 | 15.3
Cc1nc(CN2CCOC3(CCCC3)C2)no1 | 42.5
COc1ccc(C)cc1NC(=O)C1CSc2ncc(C)c(=O)n2C1 (stereo not drawn) | 5.36
CN(Cc1cccnc1)Cc1cncc2c1CCN(Cc1ccoc1)C2 | 28.5
Cc1nc(C2CCNC2)nc2c1CCC(=O)N2C (stereo not drawn) | 17.265
CN1CCCc2cc(CNC(=O)c3ccncc3)ccc21 | 63.9
Cc1cn(-c2ccccc2)nc1NS(=O)(=O)c1cc(C(=O)O)ccc1Cl | 25.4
CN(CC1CCCCO1)S(=O)(=O)c1cccc(C(=O)N2CCOCC2)c1 (stereo not drawn) | 1.19
Cc1cc(N2CCCC(c3n[nH]c4ncccc34)C2)ncn1 (stereo not drawn) | 26.3
O=C(c1ccc[nH]1)N1Cc2nccn2CC(Cn2ncccc2=O)C1 (stereo not drawn) | -87.3
CN(C)S(=O)(=O)N1CCC[C@]2(C[C@@H](Oc3ncccc3F)CO2)C1 | 20.6
CC(=O)N(C)Cc1ncn2c1CN(C(=O)C1CCCO1)CCC2 (stereo not drawn) | -0.453
Cc1ccc(N(C)[C@@H]2CC[C@@H]3CN(C(=O)Cc4cccs4)C[C@@H]32)nn1 | -3.02

Compound | INHIBITION [%]
CSc1nccn1-c1cccc(C(=O)NCC(F)(F)F)c1 | 18.2
O=S(=O)(CC1CCCCO1)Nc1cnn(CC(F)F)c1 (stereo not drawn) | 9.76
O=C(NC1CCCC1)C1CCN(c2cc(-n3ccnc3)ncn2)CC1 | 48
NC(=O)c1cccc(C2CCN(c3ncccn3)CC2)n1 | 52.7
CNC(=O)C1(Cc2cc(C(C)C)no2)CCN(Cc2ccccn2)C1 (stereo not drawn) | 11.9
O=C(Nc1cc(C(F)(F)F)c[nH]c1=O)C1CCCCN1 (stereo not drawn) | -5.51
CCS(=O)(=O)CCNC(=O)c1ccc(-c2ccc(C)cc2)cc1F | 8.47
COCc1nc(C(=O)N2CCCC(n3nc(C)cc3C)C2)cs1 (stereo not drawn) | 25.1
CCNC(=O)N1CCc2ccc(NC(=O)NCCOCC)cc21 | -26.8
Cc1ccc(-n2cc(C(=O)N3CCn4c(C)nnc4C3)nn2)cc1 | 15.9
Cc1cc(C)n(NC(=O)c2ccc(Cl)cc2Cl)c(=O)c1 | 60.4
CC(C)NC(=O)CCNC(=O)CCc1cc(Cl)cs1 | 62.8
CC(C)c1nnc2n1CCN(c1nn3cc(C(C)(C)C)nc3s1)C2 | -34.6
COCc1nc(-c2ccnc(N3CCNCC3)n2)no1 | 38.3
O=C(c1cc(-n2cnnn2)ccc1Cl)N1CCN(c2ccccc2)CC1 | 10.1
NC(=O)C1CCN(C(=O)c2cc(-n3cnnn3)ccc2Cl)CC1 | 28.4
CC(C)c1nnc(CN2CCCC3(CC2)CN(C)C(=O)O3)o1 (stereo not drawn) | 23.9
CCOc1ccc(CN(CCOC)c2nc(C)nc3oc(C)nc23)cc1 | 83.2
Cn1cc(N2CC3(CCN(Cc4cccs4)CC3)OCC2=O)cn1 | -34.9
Cc1nnc(NCC2(c3ccc(Cl)cc3Cl)CCOCC2)c(C#N)c1C | 52.9
